This is a sample that favours compounds with a hit; in the whole collection about 12% have one here.
AmpC inh no detg = blocks E. coli AmpC beta-lactamase in detergent-free assay. P00811. AmpC nitrocefin hydrolysis, absorbance 480 nm, 0.0001% Triton. Potency, µM (doses to about 57.1 µM), without a hit: at the highest dose activity change, negative = inhibition, hits mostly inhibitors. 330,000 compounds, 0.52% hits. AID 485341;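 also: plate controls were no compound for no effect and no enzyme for full effect; nearly all actives have a fitted effect of over 20% in size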
Target sequence (P00811 whole entry, looked up): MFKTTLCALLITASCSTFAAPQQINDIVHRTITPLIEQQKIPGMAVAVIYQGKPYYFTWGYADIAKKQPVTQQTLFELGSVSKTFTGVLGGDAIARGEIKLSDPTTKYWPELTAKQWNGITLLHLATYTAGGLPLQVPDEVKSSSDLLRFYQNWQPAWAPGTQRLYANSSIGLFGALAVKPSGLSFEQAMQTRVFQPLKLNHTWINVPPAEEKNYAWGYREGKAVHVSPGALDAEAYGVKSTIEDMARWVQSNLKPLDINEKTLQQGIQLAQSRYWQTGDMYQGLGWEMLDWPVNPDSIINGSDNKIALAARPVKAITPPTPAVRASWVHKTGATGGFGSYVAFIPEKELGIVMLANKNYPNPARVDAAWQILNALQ
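AmpC (5.3 nM in the dispensed reagent) in 20 mM phosphate pH 7.0 with 0.01% (detergent screen) or 0.0001% Triton X-100 was preincubated with compounds for 15 min at room temperature. Nitrocefin was then added from an 800 uM solution, and hydrolysis was followed at 480 nm.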
SARS PLpro yeast = blocks SARS-CoV papain-like protease in a yeast assay; 330,000 compounds, 0.19% hits; AID 485353; Potency, µM (series often up to 32.9 µM), inactives show top-dose activity, positive = growth rescue, usual class: activators; S. cerevisiae expressing SARS-CoV PLpro, growth rescue; calls by dose curve; also: 0% is about no effect; nearly all actives have a fitted effect of over 55% in size
AmpC inh detg = blocks E. coli AmpC beta-lactamase in detergent assay; P00811; AmpC hydrolysis of nitrocefin, absorbance 480 nm, 0.01% Triton; Potency, µM (top dose mostly 114 µM), without a hit: at the top dose activity change, negative = inhibition, usual class: inhibitors; 370,000 compounds, 0.041% hits; AID 485294;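 also: 0% = no-compound wells and -100% = no-enzyme wells; nearly all actives have a fitted effect of over 25% in size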
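AmpC (5.3 nM in the dispensed reagent) in 20 mM phosphate pH 7.0 with 0.01% (detergent screen) or 0.0001% Triton X-100 was preincubated with compounds for 15 min at room temperature. Nitrocefin was then added from an 800 uM solution, and hydrolysis was followed at 480 nm.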
Pf growth 96h = inhibits malaria parasite growth, 96 h; P. falciparum luciferase reporter growth, 96 h; Potency, µM (titrated, usually from 28.7 µM), inactives show at the top dose activity change, negative = inhibition, actives largely listed as inhibitors; 320,000 compounds, 6.9% hits; AID 504834; also: % is scaled to controls: 0 for no effect and ±100 for the full control effect
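Infected RBCs, 2% Hct / 0.05% parasitemia final; luciferase-reporter P. falciparum; cpd 96 h, 37 C, 5% CO2; luciferase detection reagent; luminescence.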
Sm TGR inh = S. mansoni TGR enzyme inhibition. Q962Y6. purified TGR, DTNB reduction, TNB absorbance 405 nm. Potency, µM (series often up to 114 µM), inactives show at the top dose activity change, negative = inhibition, hits mostly inhibitors. 360,000 compounds, 3% hits; also: % is scaled to controls: 0 for no effect and ±100 for the full control effect; nearly all actives have a fitted effect of over 60% in size
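Kinetic colorimetric format: TGR-catalysed, NADPH-driven DTNB reduction monitored via TNB absorbance. Enzyme dispensed at 20 nM; compound exposure 15 min at room temperature before reaction start.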
Pf growth 48h = inhibits P. falciparum growth in the first generation, 48 h. P. falciparum luciferase growth in erythrocytes, 48 h. Potency, µM (highest dose often 28.7 µM), for the others: at the highest dose activity change, negative = inhibition, actives largely listed as inhibitors. 310,000 compounds, 5.9% hits. AID 504832; also: % is scaled to controls: 0 for no effect and ±100 for the full control effect
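First compound was added to culture medium, then infected red cells at 0.1% parasitemia and 2% hematocrit (final). After incubation at 37 C under 5% CO2, luciferase detection reagent was dispensed and light output recorded.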
* = called active by the depositor; [ ] = another dose, or the depositor's remark. Unless noted, calls follow the shape of the dose curve; as a rule, active = well fitted curve in the direction sought with a large enough effect; inconclusive = small, poorly fitted or top-dose-only effect, or another doubt; inactive = no such curve, though single readings can be large; an effect the other way counts as inactive or inconclusive. Potency is read from the fitted curve at half-maximal effect.

Screening CC1S/C(=N/N=C/c2ccco2)N(Cc2ccc(F)cc2)C1=O (stereo not drawn) returned AmpC inh no detg -18%, SARS PLpro yeast -1%, AmpC inh detg 11%, Pf growth 96h 15%, Sm TGR inh 32µM* and Pf growth 48h -2%.
For CSc1cccc(N2C(=O)N(CC(=O)NCc3ccccc3Cl)c3ccccc3S2(=O)=O)c1 the results were AmpC inh detg -8% and Sm TGR inh 4%.
For O=C(NC(=S)Nc1ccccc1Cl)C1CC1 the results were AmpC inh no detg -35%, SARS PLpro yeast 1%, AmpC inh detg -8%, Pf growth 96h inconclusive, Sm TGR inh 45µM* and Pf growth 48h 4%.
For O=C(c1ccc(S(=O)(=O)N2CCCC2)cc1)N1CCC(CN2C(=O)c3cccc4cccc(c34)C2=O)CC1 the results were AmpC inh no detg 142%, SARS PLpro yeast 0%, AmpC inh detg 2%, Pf growth 96h 1.3µM*, Sm TGR inh 1% and Pf growth 48h 12µM*.
For CCOC(=O)[C@H]1[C@H]2COc3cc(OC)ccc3[C@@H]2N2C(=O)c3c(C)cc(C)cc3NC(=O)[C@@]12C the results were AmpC inh no detg 29% and SARS PLpro yeast -5%.
For CCOC(=O)CSc1nc(N2CCOCC2)c2c(c1C#N)CC(C)(C)OC2 the results were AmpC inh no detg 55%, SARS PLpro yeast 4%, AmpC inh detg -3%, Pf growth 96h inconclusive, Sm TGR inh -6% and Pf growth 48h -11%[0.00184 µM].
For CCCNC(=O)C(Cc1cccc(C#N)c1)NC(=O)c1cccc([N+](=O)[O-])c1 (stereo not drawn) the results were AmpC inh no detg -2%, SARS PLpro yeast 1%, AmpC inh detg 8%, Pf growth 96h inconclusive, Sm TGR inh -2% and Pf growth 48h inconclusive.
`Cc1ccc(-n2c(C)c([N+](=O)[O-])c3ccc(O)c(CN(C)C)c32)cc1` gave AmpC inh no detg -29%, SARS PLpro yeast 6%, AmpC inh detg 4%, Sm TGR inh -8% and Pf growth 48h 13µM*.
Screening C/C(=N\NC(=O)c1ccccc1)c1c(O)n(Cc2ccccc2)c(=O)[nH]c1=O returned AmpC inh no detg -30%, SARS PLpro yeast 0%, AmpC inh detg 4%, Pf growth 96h 18%, Sm TGR inh 2% and Pf growth 48h 34%.
For Nc1cc(Cl)ccc1C(=O)OCC(=O)NC1CCCCCCC1 the results were AmpC inh no detg -26%, SARS PLpro yeast 3%, AmpC inh detg 8%, Pf growth 96h -29%, Sm TGR inh -1% and Pf growth 48h inconclusive.
For COc1ccc(CN(C)CC(=O)Nc2ccc(Cl)cc2F)c(OC)c1 the results were AmpC inh no detg 13%, SARS PLpro yeast 0%, AmpC inh detg -2%, Pf growth 96h -6%, Sm TGR inh -2% and Pf growth 48h -2%.
Screening COc1cccc(CN(C)C(=O)CN2C(=O)NC(c3ccccc3)(c3ccccc3)C2=O)c1 returned AmpC inh no detg -9%, SARS PLpro yeast 5%, AmpC inh detg -4%, Pf growth 96h 10µM*, Sm TGR inh -11% and Pf growth 48h 10µM*.
Screening C/C=C(\C)C(=O)NCCN1C2=NC[C@H](C)N2C[C@@H]1Cc1ccc(OC)cc1 returned AmpC inh no detg -3%, SARS PLpro yeast 0%, AmpC inh detg 4%, Pf growth 96h 63%, Sm TGR inh -3% and Pf growth 48h 46%.
Cc1cccc(NC(=O)CSc2nc(N)c(NC(=O)c3cccs3)c(=O)[nH]2)c1 was read as AmpC inh no detg -38%, SARS PLpro yeast -1%, AmpC inh detg -9%, Pf growth 96h 7%, Sm TGR inh -6% and Pf growth 48h 20%.
Screening CSc1cccc(NC(=S)N2CCCN(Cc3ccccc3F)C2)c1 returned AmpC inh no detg -33%, SARS PLpro yeast 1%, AmpC inh detg inconclusive, Pf growth 96h -28%, Sm TGR inh 11% and Pf growth 48h inconclusive.
`Cn1c2ccccc2c(=O)c2c(=O)n(-c3ccccc3)c(C3CCCCC3)nc21` gave AmpC inh no detg -15%, SARS PLpro yeast -22%, AmpC inh detg -8%, Pf growth 96h 9.3µM*, Sm TGR inh 0% and Pf growth 48h 9.3µM*.
For CN(C)C(CNC(=O)c1cccs1)c1cccnc1 (stereo not drawn) the results were AmpC inh no detg -14%, SARS PLpro yeast 1%, AmpC inh detg -15%, Pf growth 96h 8%, Sm TGR inh 0% and Pf growth 48h 6%.
For NC(N)=N/N=C/c1cccc(Cl)c1Cl the results were AmpC inh no detg -44%, SARS PLpro yeast 0%, AmpC inh detg -12%, Pf growth 96h 2.1µM*, Sm TGR inh 11% and Pf growth 48h 1.7µM*.
`O=C(O)/C=C/C(=O)N(Cc1ccccc1)Cc1ccco1` gave AmpC inh no detg -8%, SARS PLpro yeast 28%, AmpC inh detg -12%, Pf growth 96h 43%, Sm TGR inh 3% and Pf growth 48h 18%.
For Cc1cc(/C=C(\C#N)C(=O)NCCc2c[nH]c3ccccc23)c(C)n1C the results were AmpC inh no detg 25µM*, SARS PLpro yeast 6%, AmpC inh detg -6%, Pf growth 96h inconclusive, Sm TGR inh -4% and Pf growth 48h -39%.
For Cc1cc(/C=N/n2cnnc2)c(O)c([N+](=O)[O-])c1 the results were AmpC inh no detg -13%, SARS PLpro yeast -23%, AmpC inh detg -8%, Pf growth 96h 44%, Sm TGR inh -9% and Pf growth 48h 14%.
`Nc1ccc(C(=O)Oc2ccc([N+](=O)[O-])cc2)c(O)c1` gave AmpC inh no detg -25%, SARS PLpro yeast 2%, AmpC inh detg 0%, Pf growth 96h 99%, Sm TGR inh 28µM* and Pf growth 48h 5%.
`CCOC(=O)C1=C(COC(=O)CCOc2ccccc2)NC(=O)NC1C` (stereo not drawn) gave AmpC inh no detg -7%, SARS PLpro yeast -33%, AmpC inh detg -10%, Pf growth 96h inconclusive, Sm TGR inh -2% and Pf growth 48h -20%.
Screening CCOc1ccc(S(=O)(=O)n2ccc(C)n2)c2ccccc12 returned AmpC inh no detg 9%, SARS PLpro yeast 2%, AmpC inh detg 0%, Pf growth 96h inconclusive, Sm TGR inh 2% and Pf growth 48h 10µM*.
Cc1ccc(CNC(=O)C2CCCN(S(=O)(=O)c3c(C)n[nH]c3C)C2)cc1 (stereo not drawn) was read as AmpC inh no detg -8%, SARS PLpro yeast 11%, AmpC inh detg -3%, Pf growth 96h -24% and Sm TGR inh 2%.
Screening Cc1cccc(N2CCN(C(=O)c3ccc(CS(=O)Cc4cccc(Cl)c4)o3)CC2)c1C (stereo not drawn) returned AmpC inh no detg 143%, SARS PLpro yeast -5%, AmpC inh detg -11%, Pf growth 96h inconclusive, Sm TGR inh 40µM* and Pf growth 48h 4%.
`Cc1ccc(C(C(=O)NCC2CCCO2)N(Cc2ccccc2)C(=O)c2ccc(-c3ccccc3)[nH]2)o1` (stereo not drawn) gave AmpC inh no detg 116%, SARS PLpro yeast -35%, AmpC inh detg -11%, Pf growth 96h inconclusive, Sm TGR inh -8% and Pf growth 48h 8.3µM*.
`CCOc1cccc(-c2cc(C(=O)Nc3ccon3)c3ccccc3n2)c1` gave AmpC inh no detg 18µM*, SARS PLpro yeast -2%, AmpC inh detg -2%, Pf growth 96h -18%, Sm TGR inh -5% and Pf growth 48h 2.1µM*.

Screening data (PubChem BioAssay)
